Assay outcomes: PubChem BioAssay, National Center for Advancing Translational Sciences (NCATS)
In the library only some 8% were active in any assay of this set; here they are far more common.
MCF10A rereplic = induces DNA re-replication in MCF 10a normal breast cells. MCF 10A DNA re-replication, Hoechst nuclear intensity, 48 h. Potency, µM (top dose mostly 46.1 µM), for the others: at the highest dose activity, positive = re-replication, usual class: activators. hit rate 2.9% among 350,000; note: % of control where 0% means no effect; nearly all actives have a fitted effect of over 50% in size
SW480 rerep = inducers of DNA re-replication in SW480 colon cancer cells | hit rate 1.8% among 340,000 | Potency, µM (top dose mostly 46.1 µM), inactives show at the highest dose re-replication activation, hits mostly activators | SW480 DNA re-replication, Hoechst DNA content imaging, 48 h | AID 624297; note: % of control where 0% means no effect; nearly all actives have a fitted effect of over 55% in size
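SW480 cells exposed to compounds for 48 hr at 37 C, 5% CO2, then Hoechst-stained 40 min. Nuclear DNA content imaged by fluorescence scanning (405 nm excitation, 500-530 nm emission); re-replication scored as increased high-intensity nuclei.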
HT1080 IDH1KD tx = kills HT-1080 cells with IDH1 knockdown; HT-1080 IDH1 knockdown viability, ATP luminescence, 48 h; Potency, µM (titrated, usually from 46.1 µM), for inactives: top-dose activity, negative = toxicity, hits mostly cytotoxic; hit rate 2% among 360,000;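 note: 0% = DMSO wells and -100% = cell-free medium wells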
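Assay cells: HT-1080 with IDH1 knockdown, 750 per well, RPMI/5% FBS. Exposure: 48 h at 37 °C following 2 h pre-incubation. Read: CellTiter-Glo luminescence; fitted concentration-response, curve class assigned.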
KB-3-1 tox = KB-3-1 parental cell cytotoxicity | hit rate 1.4% among 400,000 | Potency, µM (doses to about 46.1 µM), actives largely listed as cytotoxic | KB-3-1 viability, CellTiter-Glo ATP luminescence, 72 h; note: % is set by controls: 0 for no effect and ±100 for the full control effect; nearly all actives have a fitted effect of over 60% in size
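Screening of KB-3-1 cells (DMEM, 10% FBS, phenol-red free) ran from lowest to highest compound concentration; after 72 h at 37 °C viability was read luminescently and curves fitted.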
HT1080-NT tox = kills 2HG-producing HT-1080-NT fibrosarcoma cells | HT-1080-NT fibrosarcoma viability, CellTiter-Glo ATP luminescence, 48 h | Potency, µM (series often up to 46.1 µM), inactives show top-dose activity, negative = less viability, usual class: cytotoxic | hit rate 1.6% among 360,000 | AID 686970;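 note: NT is the 2HG producing partner of a matched IDH1 knockdown line; 0% = DMSO-treated cells and -100% = media-only wells without cells; nearly all actives have a fitted effect of over 55% in size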
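HT-1080-NT; 750 cells/well; 5% FBS RPMI; 48 h compound, 37 degrees C; CellTiter-Glo luminescence; curve fitting and curve-class assignment.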
KB-V1 MDR tox = KB-V1 MDR subline cytotoxicity; Potency, µM (doses to about 46.1 µM), most hits filed as cytotoxic; hit rate 3.4% among 400,000; KB-V1 MDR cells viability, CellTiter-Glo, 72 h; note: % is set by controls: 0 for no effect and ±100 for the full control effect; nearly all actives have a fitted effect of over 60% in size
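Compound-treated KB-V1 multidrug-resistant cells, 72 h, 37 degrees C; viability by CellTiter-Glo. Fitted qHTS curves give the values.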
Numbers without * were called inactive; [ ] = dose if it differs, or a comment. Calls come from the whole dose curve; as a rule, active = well fitted curve in the direction sought with a large enough effect; inconclusive = small, poorly fitted or top-dose-only effect, or another doubt; inactive = no such curve, though single readings can be large; an effect the other way counts as inactive or inconclusive. Potency is the fitted concentration of half-maximal effect.

Screening COc1ccc(-c2coc3c(C(=O)NCCc4ccccc4)cccc23)c(C)c1 returned HT1080 IDH1KD tx inconclusive, KB-3-1 tox inactive, HT1080-NT tox inconclusive and KB-V1 MDR tox inconclusive.
Cn1cc([N+](=O)[O-])c(C(=O)Nc2ccc(Br)cn2)n1 was read as MCF10A rereplic inconclusive, SW480 rerep inconclusive, HT1080 IDH1KD tx 7.08µM*, KB-3-1 tox inconclusive, HT1080-NT tox 11.2µM* and KB-V1 MDR tox inconclusive.
CC(CC(=O)Nc1ccc(C(N)=O)cc1)c1ccccc1 (stereo not drawn) was read as MCF10A rereplic -2.5%, SW480 rerep 1.4%, HT1080 IDH1KD tx -3.2%, KB-3-1 tox inactive, HT1080-NT tox 0.4% and KB-V1 MDR tox inactive.
COc1ccc(S(=O)(=O)Oc2ccc3ccccc3c2)cc1 was read as MCF10A rereplic inconclusive, SW480 rerep inconclusive, HT1080 IDH1KD tx -6.4%, KB-3-1 tox inconclusive, HT1080-NT tox -21.4% and KB-V1 MDR tox 16.4µM*.
COc1cc(NC(=O)CN(C)S(=O)(=O)c2ccc3[nH]c4c(c3c2)CCCC4)cc(OC)c1OC was read as KB-3-1 tox inactive and KB-V1 MDR tox inactive.
Screening O=C(N/N=C/c1cccs1)c1cc(-c2ccncc2)nc2ccccc12 returned MCF10A rereplic inconclusive, SW480 rerep inconclusive, HT1080 IDH1KD tx -54.3%, KB-3-1 tox inconclusive, HT1080-NT tox -57.8% and KB-V1 MDR tox 1.84µM*.
O=S(=O)(Nc1ccccc1)c1ccc(-c2cnc(C3CC3)o2)cc1 was read as MCF10A rereplic inconclusive, SW480 rerep -17.4%, HT1080 IDH1KD tx inconclusive, KB-3-1 tox inconclusive, HT1080-NT tox inconclusive and KB-V1 MDR tox inconclusive.
For CC(C)(C)NC(=O)c1ccc2nc(CCc3ccccc3)oc2c1 the results were KB-3-1 tox inactive and KB-V1 MDR tox inactive.
Nc1c(C(=O)Nc2ccc3c(c2)OCCO3)nnn1CCc1ccccc1 was read as MCF10A rereplic 20.2%, SW480 rerep inconclusive, HT1080 IDH1KD tx inconclusive, KB-3-1 tox 6.51µM*, HT1080-NT tox inconclusive and KB-V1 MDR tox inconclusive.
Cc1ccc(NC(=O)CSc2nccn2-c2ccccc2)cc1 was read as KB-3-1 tox inactive and KB-V1 MDR tox inactive.
Screening CCOc1ccc2[nH]c(=O)c(CN(CCc3ccccc3)C(=O)N3CCOCC3)cc2c1 returned MCF10A rereplic 0.1%, SW480 rerep -6.2%, HT1080 IDH1KD tx -0.9%, KB-3-1 tox inactive, HT1080-NT tox 7.6% and KB-V1 MDR tox 14.6µM*.
For O=C(Nc1nnc(C2CC2)s1)C1Cc2ccccc2CN1S(=O)(=O)c1ccccc1F (stereo not drawn) the results were MCF10A rereplic 8.2%, SW480 rerep inconclusive, HT1080 IDH1KD tx 12.6µM*, KB-3-1 tox inactive, HT1080-NT tox inconclusive and KB-V1 MDR tox inconclusive.
`Cc1cc2c(cc3c(SCc4ccc(Cl)cc4)nnc(C)n32)o1` gave KB-3-1 tox inactive and KB-V1 MDR tox inactive.
COc1ccc(-c2cc(C(=O)N/N=C/c3ccc4c(c3)OCO4)c3ccccc3n2)c(OC)c1 was read as MCF10A rereplic inconclusive, SW480 rerep inconclusive, HT1080 IDH1KD tx -23.0%, KB-3-1 tox inactive, HT1080-NT tox -21.3% and KB-V1 MDR tox inactive.
For CCOc1ccc(CNC(=O)C2Cc3ccccc3N2C(=O)CC)cc1 (stereo not drawn) the results were KB-3-1 tox inactive and KB-V1 MDR tox inactive.
Cc1ccc(NC(=O)c2sc3nc(N4CCOCC4)c4c(c3c2N)CCCC4)cc1 was read as HT1080 IDH1KD tx 0.4%, KB-3-1 tox inactive, HT1080-NT tox -0.3% and KB-V1 MDR tox inactive.
Screening CC(C)C(NS(=O)(=O)c1cccc2nsnc12)C(=O)N1CCc2ccccc2C1 (stereo not drawn) returned MCF10A rereplic -2.5%, SW480 rerep 8.3%, HT1080 IDH1KD tx 0.2%, KB-3-1 tox inactive, HT1080-NT tox 0.9% and KB-V1 MDR tox 18.4µM*.
`CCOc1ccc(CCNC(=O)c2cc3sc(Cl)cc3n2C)cc1OCC` gave MCF10A rereplic 24.8%, SW480 rerep 0.2%, HT1080 IDH1KD tx -21.5%, KB-3-1 tox inconclusive, HT1080-NT tox -20.6% and KB-V1 MDR tox inactive.
`Cc1ccc(NC(=O)/C=C/c2ccc([N+](=O)[O-])s2)cc1` gave MCF10A rereplic 5.8µM*, SW480 rerep 8.2µM*, HT1080 IDH1KD tx inconclusive, KB-3-1 tox inconclusive, HT1080-NT tox inconclusive and KB-V1 MDR tox inconclusive.
O=C(NCCCN1CCN(c2ccc(F)cc2)CC1)NC12CC3CC(CC(C3)C1)C2 was read as MCF10A rereplic inconclusive, SW480 rerep inconclusive, HT1080 IDH1KD tx 14.6µM*, KB-3-1 tox inactive, HT1080-NT tox 16.4µM* and KB-V1 MDR tox inactive.
COc1ccc(OC)c(CN2CCC(C(=O)N3CCOCC3)CC2)c1 was read as MCF10A rereplic inconclusive, SW480 rerep 0.517µM*, HT1080 IDH1KD tx -2.0%, KB-3-1 tox inactive, HT1080-NT tox -5.1% and KB-V1 MDR tox inactive.
For CC1(c2ccc([N+](=O)[O-])cc2)Nc2ccccc2S1 (stereo not drawn) the results were MCF10A rereplic 8.9%, SW480 rerep -0.7%, HT1080 IDH1KD tx 20.6µM*, KB-3-1 tox inactive, HT1080-NT tox inconclusive and KB-V1 MDR tox inactive.
CCOc1ccccc1N1CCN(C(=O)c2ccccc2)CC1 was read as MCF10A rereplic -1.3%, SW480 rerep -8.1%, HT1080 IDH1KD tx 7.8%, KB-3-1 tox inactive, HT1080-NT tox 6.6% and KB-V1 MDR tox inactive.
`Cc1ccc(NS(=O)(=O)c2ccc(Cl)c(C(=O)Nc3ccccc3-c3nc4ccccc4[nH]3)c2)cc1C` gave MCF10A rereplic 5.17µM*, SW480 rerep 8.2µM*, HT1080 IDH1KD tx 8.2µM*, KB-3-1 tox inconclusive, HT1080-NT tox 6.51µM* and KB-V1 MDR tox 7.31µM*.
For CCOC(=O)Cc1csc(NC(=O)Nc2cccc(Cl)c2)n1 the results were MCF10A rereplic 2.5%, SW480 rerep 6.3%, HT1080 IDH1KD tx inconclusive, KB-3-1 tox inactive, HT1080-NT tox -12.4% and KB-V1 MDR tox 14.6µM*.
O=C1/C(=C/c2ccccc2)SC(=S)N1C1CCS(=O)(=O)C1 (stereo not drawn) was read as MCF10A rereplic inconclusive, SW480 rerep -8.2%, HT1080 IDH1KD tx 9.5%, KB-3-1 tox inconclusive, HT1080-NT tox 7.5% and KB-V1 MDR tox inactive.
For O=C1CC(c2ccc(Cl)cc2)Sc2nc(-c3ccc(F)cc3)nn21 (stereo not drawn) the results were KB-3-1 tox inactive and KB-V1 MDR tox inactive.
